Experimental data: PubChem BioAssay (NCI)
The panel holds about 79,000 compounds, 15% with a hit somewhere; the sample as a whole holds those more often. Cut-off read from the data, not from the text of the source: active = growth inhibition above about 70%; inactive = the rest.

How the values were obtained:
[1] = NCI Yeast Anticancer Drug Screen. Data for the rad50 strain (AID 155);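 note: 0% = growth of vehicle-only cultures of the same strain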; conditions: S. cerevisiae rad50 strain growth inhibition; at 50.0 µM; active compounds read high
Procedure, shortened: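 Growth of the mutant yeast was measured after compound exposure and referenced to vehicle-treated cultures.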

[2] = NCI Yeast Anticancer Drug Screen. Data for the mec2-1 strain (AID 157); conditions: S. cerevisiae mec2-1 strain, at 50.0 µM, active compounds read high
Procedure, shortened: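 Compounds were applied to mec2-1 yeast cells. Their growth was then compared with that of vehicle-treated cultures to give growth inhibition.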

[3] = NCI Yeast Anticancer Drug Screen. Data for the sgs1 mgt1 strain (AID 161);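 note: 0% = growth of cultures given vehicle only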; conditions: S. cerevisiae sgs1 mgt1 strain, at 50.0 µM, active compounds read high
Procedure, shortened: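 Growth of a repair-deficient yeast mutant was monitored after compound treatment and expressed as inhibition relative to vehicle-treated cultures.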

[4] = NCI Yeast Anticancer Drug Screen. Data for the cln2 rad14 strain (AID 165);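 note: 0% = growth equal to vehicle treated cultures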; conditions: S. cerevisiae cln2 rad14 strain, at 50.0 µM, active compounds read high
Procedure, shortened: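 Strain: cln2 rad14 yeast, altered in cell cycle control and DNA damage repair. Read-out: growth inhibition vs vehicle.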

[5] = NCI Yeast Anticancer Drug Screen. Data for the bub3 strain (AID 167); conditions: S. cerevisiae bub3 mutant strain, at 50.0 µM, active compounds read high
Procedure, shortened: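 Whole-cell yeast assay. The mutant strain was incubated with compounds, and growth inhibition was determined by comparison with vehicle-treated cells.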

[6] = NCI Yeast Anticancer Drug Screen. Data for the mlh1 rad18 strain (AID 175); conditions: S. cerevisiae mlh1 rad18 strain growth inhibition; at 50.0 µM; active compounds read high
Procedure, shortened: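 A repair-deficient yeast strain is exposed to test compound, and growth is scored relative to vehicle-treated controls.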

Measured: growth inhibition

COc1ccccc1NC(=O)C(CC(C(=O)Nc1ccccc1OC)/C(C)=N/NC(=O)c1ccccc1O)/C(C)=N/NC(=O)c1ccccc1O (stereo not given)
inactive: [1] -27.8% | [2] -14.2% | [3] -28.2% | [4] 21.9% | [5] -3.55% | [6] -9.1%

CCCCCC1CCC(O)CC1 (stereo not given)
inactive: [1] 16.1% | [2] 6.55% | [3] 21.1% | [4] -61.4% | [5] 4.2% | [6] -7.55%

O=C1CCC(=O)N1n1c(Cc2ccc(Cl)cc2)n[nH]c1=O
inactive: [1] 17.4% | [2] 8.5% | [3] 19.1% | [4] 4.85% | [5] 12.8% | [6] -44.6%

COc1ccc(/C=C/C(=O)c2ccc3c(c2)OCO3)cc1OC
inactive: [1] -15.6% | [2] -14.8% | [3] -45.1% | [4] -6.65% | [5] -33.7% | [6] -23.5%

CCOC(=O)c1nc2ccccc2nc1NCc1ccc(OC)c(OC)c1
inactive: [1] 0.65% | [2] 13.1% | [3] -7.75% | [4] 19.7% | [5] -0.05% | [6] -11.4%

CCOC(=O)C(CCCCS(=O)(=O)O)C(=O)OCC
inactive: [1] -12.3% | [2] -9.35% | [3] -18.9% | [4] -35% | [5] -5.25% | [6] 11.2%

CCn1c(=O)c2ccccc2c2cc([N+](=O)[O-])ccc21
inactive: [1] 7.65% | [2] 18.1% | [3] 2.75% | [4] 17.1% | [5] 12.2% | [6] -2.7%

CCCCCCCCCCCCCCCC/C(C(=O)OC)=C(/O)C(=O)OCC
inactive: [1] -4.7% | [2] -12.1% | [3] -3.65% | [4] -67% | [5] -1.2% | [6] -5.75%

ClC(Cl)(Cl)c1ccc(C2OCCO2)cc1
inactive: [1] -17.8% | [2] -6.8% | [3] -7.85% | [4] -26.6% | [5] -22% | [6] -0.3%

CC(=O)NC(CC(=O)O)C(=O)Nc1ccccc1 (stereo not given)
inactive: [1] 13.8% | [2] 36.8% | [3] 16.6% | [4] 13.6% | [5] 8.9% | [6] 13.4%

O=C(NC1(C(=O)O)CC1c1ccccc1)c1ccccc1 (stereo not given)
inactive: [1] -1.2% | [2] 21% | [3] 0.05% | [4] -10.2% | [5] 9.05% | [6] 42.8%

NC(CCC(=O)NC(CSCNC(=O)Nc1ccc(Cl)cc1)C(=O)NCC(=O)O)C(=O)O (stereo not given)
inactive: [1] -5.15% | [2] 4.4% | [3] -1.65% | [4] -13.7% | [5] -3.85% | [6] 15.9%

Cc1cccc(-n2cnc3c(N(CCO)CCO)ncnc32)c1
inactive: [1] 6.55% | [2] 2.6% | [3] -10.1% | [4] -4.5% | [5] 2.25% | [6] -4.3%

CC(C)(C)Oc1cc(F)c(C(C)(C)C)cc1C(C)(C)C
inactive: [1] -4% | [2] -7.4% | [3] -2.4% | [4] 8.75% | [5] 0.05% | [6] 10.7%

COC(=O)C(C(=O)C(=O)Nc1ccc(C)cc1)c1nc2ccc([N+](=O)[O-])cc2[nH]c1=O (stereo not given)
inactive: [1] 16.9% | [2] 15.2% | [3] 0.8% | [4] -3.95% | [5] 22.2% | [6] 4.6%

O=C(NCCCCC[N+](CCCCCNC(=O)c1ccccc1)(CCCCCNC(=O)c1ccccc1)CCCCCNC(=O)c1ccccc1)c1ccccc1
inactive: [1] 3.65% | [2] 10.4% | [3] -15.2% | [4] -2.2% | [5] -1.65% | [6] -7.85%

CC(=O)n1c(=O)c2cc3c(=O)n(-c4cccc(C#N)c4)c(=O)c3cc2c1=O
inactive: [1] -25.4% | [2] -19.4% | [3] 9.65% | [4] 7.65% | [5] 4.8% | [6] -9.65%

NC(=S)N1CCCC1
inactive: [1] -2.2% | [2] -22.1% | [3] 3.05% | [4] 7% | [5] 17.6% | [6] 19.3%

Cc1ccc(Oc2cc(C)ccc2P(=O)(O)O)cc1
inactive: [1] 6.5% | [2] 1.4% | [3] 22.2% | [4] 26.1% | [5] -23.7% | [6] 23.1%

O=c1nc(Oc2ccccc2)nc2ncccn12
inactive: [1] 47% | [2] 26.1% | [3] 40.5% | [4] 20.2% | [5] 50.6% | [6] 65%
